Screen size: about 5,500 compounds; about 2,000 (36%) were called active. Roughly 18% stayed inconclusive and do not appear here. No stated cut-off is given here; in the data, active means normalized growth mostly below about 0.91 (no sharp cut-off); inconclusive means no clear call, values can overlap the other calls; inactive means mostly above about 0.92. Some of the results follow.
Test: chemical genetic growth profiling, strain panel (AID 1159580);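 further: tested at 20 µM; growth read once vehicle control cultures reached saturation at 30 °C; 1 = growth at the plate median or of vehicle wells; lower values mean less growth of the strain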
Settings: S. cerevisiae deletion strains, growth OD

Measured: normalized growth

OCC1O[C@H](O)C(Cl)C(O)C1O (some centres undefined)
inactive: locus YAL013W, strain DEP1, active compounds read low 1.01 | locus YAL040C, strain CLN3, active compounds read low 1.01 | locus YCL061C, strain MRC1 (second series), active compounds read low 1.01 | locus YDR363W, strain ESC2, active compounds read low 0.977 | locus YER002W, strain NOP16, active compounds read low 1 | locus YGR229C, strain SMI1, active compounds read low 0.994 | locus YJR075W, strain HOC1, active compounds read low 0.984 | locus YNL128W, strain TEP1, active compounds read low 1.01 | locus YNL175C, strain NOP13, active compounds read low 1.02 | locus YNL197C, strain WHI3, active compounds read low 0.986 | locus YNL224C, strain SQS1, active compounds read low 1 | locus YOR083W, strain WHI5 (second series), active compounds read low 1.02 | locus YPL055C, strain LGE1, active compounds read low 0.979 | locus YPL241C, strain CIN2, active compounds read low 1.01
